PubChem BioAssay (NCI)
The panel holds about 83,000 compounds, 20% with a hit somewhere; the sample as a whole holds those more often.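 Step 1: grow cells in 96-well plates. Step 2: add test compound at a single concentration. Step 3: incubate 48 h. Step 4: record percent growth.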 Activity calls are given as the source filed them. How the source made its calls: active means growth percent below 10; inactive means the rest.

Key:
Assay in all cases: NCI-60 one-dose screen, 48 h (100 = growth as untreated, 0 = no growth, -100 = all killed)
Conditions in all cases: 10 µM unless noted
T-47D breast = test system: T-47D breast
BT-549 breast = test system: BT-549 breast
MDA-MB-435 melanoma = test system: MDA-MB-435 melanoma
SW-620 colon = test system: SW-620 colon
MCF7 breast = test system: MCF7 breast
HCT-116 colon = test system: HCT-116 colon
HCC-2998 colon = test system: HCC-2998 colon
KM12 colon = test system: KM12 colon

Measured: growth

COC(=O)[C@@H]1CCCN1C(=O)[C@@H]1CCCN1C(=O)[C@H](Cc1ccccc1)NC(=S)Nc1cc(C(F)(F)F)cc(C(F)(F)F)c1
inactive: T-47D breast 92.3% | BT-549 breast 81.1% | MDA-MB-435 melanoma 86.5% | SW-620 colon 93% | MCF7 breast 67.1% | HCT-116 colon 69% | HCC-2998 colon 93.3% | KM12 colon 45.1%

NC(CSC(c1ccccc1)(c1ccccc1)c1ccc(Cl)cc1)C(=O)O (stereo unspecified)
inactive: T-47D breast 23.7% | BT-549 breast 27.1% | SW-620 colon 19.2%
active: MDA-MB-435 melanoma -40.2% | MCF7 breast 8.48% | HCT-116 colon 4.19% | HCC-2998 colon -36.3% | KM12 colon 1.65%

c1csc(C2=NN3C(C2)c2ccccc2OC3c2ccncc2)c1 (stereo unspecified)
inactive: T-47D breast 93.2% | BT-549 breast 92.4% | MDA-MB-435 melanoma 99.6% | SW-620 colon 103% | MCF7 breast 77.3% | HCT-116 colon 102% | HCC-2998 colon 96.3% | KM12 colon 92.2%

CCN(CC)c1ccc(/C=N\NC(=O)/C=C/C=C/c2ccc3c(c2)OCO3)c(O)c1
inactive: T-47D breast 26.3% | BT-549 breast 51.8% | MDA-MB-435 melanoma 48.9% | SW-620 colon 32.3% | MCF7 breast 19.5% | HCC-2998 colon 54% | KM12 colon 30.2%
active: HCT-116 colon 7.86%

CC(C)C1=C[C@@]23CC[C@@H]4[C@](C)(CCC[C@@]4(C)C(=O)N4CCCNCC4)[C@H]2C[C@@H]1[C@H]1C(=O)CCC(=O)[C@H]13
inactive: T-47D breast 100% | BT-549 breast 104% | MDA-MB-435 melanoma 109% | SW-620 colon 105% | MCF7 breast 90.4% | HCT-116 colon 103% | HCC-2998 colon 107% | KM12 colon 101%

CCCCn1cnc2c(Sc3c([N+](=O)[O-])ncn3C)nc(N)nc21
inactive: T-47D breast 74.1% | BT-549 breast 98.3% | MDA-MB-435 melanoma 102% | SW-620 colon 102% | MCF7 breast 91% | HCT-116 colon 87.3% | HCC-2998 colon 113% | KM12 colon 108%

COC(=O)c1ccc(NC(=O)c2ccc(-c3cccc([N+](=O)[O-])c3)o2)cc1
inactive: T-47D breast 96.4% | BT-549 breast 98.9% | MDA-MB-435 melanoma 101% | SW-620 colon 101% | MCF7 breast 76.8% | HCT-116 colon 96% | HCC-2998 colon 102% | KM12 colon 102%

CC1=C[C@H]2c3c(c(O)c(O)c4oc5cc(O)ccc5c(=O)c34)[C@H](c3cc(O)c(O)c4oc5cc(O)ccc5c(=O)c34)[C@H]2C(C)(C)C1
inactive: T-47D breast 18.1% | BT-549 breast 31.4% | MDA-MB-435 melanoma 20% | SW-620 colon 19.5% | MCF7 breast 15.4% | HCC-2998 colon 75.4% | KM12 colon 15%
active: HCT-116 colon 1.38%

O=S(=O)(Nc1ccc(Br)c(Cl)c1)c1ccc(-c2cnc(C3CC3)o2)cc1
inactive: T-47D breast 30.9% | BT-549 breast 38.3% | SW-620 colon 19.3% | MCF7 breast 11.7% | HCT-116 colon 19.5% | HCC-2998 colon 45.9% | KM12 colon 33.8%
active: MDA-MB-435 melanoma -17.1%

O=[N+]([O-])c1ccc2c(c1)Cc1cc(F)ccc1-2
inactive: T-47D breast 94.4% | BT-549 breast 105% | MDA-MB-435 melanoma 96.9% | SW-620 colon 96.3% | MCF7 breast 84.4% | HCT-116 colon 102% | HCC-2998 colon 102% | KM12 colon 109%

O=C1c2ccccc2C(=O)c2c(N=Nc3[nH]c(=S)[nH]c3O)cccc21
active: MDA-MB-435 melanoma -67.7%
inactive: T-47D breast 21.8% | BT-549 breast 34.3% | SW-620 colon 18% | MCF7 breast 18.7% | HCT-116 colon 20.1% | HCC-2998 colon 29.9% | KM12 colon 17%

CN(C)c1ccc(NC(=O)c2ccc(/C=C/C(=O)c3ncc[nH]3)cc2)cc1
inactive: T-47D breast 46.6% | BT-549 breast 63.1% | MDA-MB-435 melanoma 51.7% | SW-620 colon 21.1% | MCF7 breast 12.1% | HCT-116 colon 46.4% | HCC-2998 colon 87.9% | KM12 colon 10.2%

CON1C(=O)CC[C@]2(C)[C@H]3CC[C@@H]4C([C@@]5(C)CCC(=O)O5)CC[C@@]4(C)[C@]3(C)CC[C@H]2C1(C)C (stereo partly specified)
inactive: T-47D breast 90.7% | BT-549 breast 103% | MDA-MB-435 melanoma 101% | SW-620 colon 103% | MCF7 breast 94.8% | HCT-116 colon 91.4% | HCC-2998 colon 108% | KM12 colon 101%

Cc1ccc(C(SCC(N)C(=O)O)(c2ccccc2)c2ccc(C)cc2)cc1 (stereo unspecified)
inactive: T-47D breast 27.1% | BT-549 breast 30.6% | SW-620 colon 15.9% | MCF7 breast 12.3%
active: MDA-MB-435 melanoma -23.5% | HCT-116 colon 6.49% | HCC-2998 colon -20.5% | KM12 colon 2.64%

COc1ccc(/C=C2\Oc3cc(OCCCCN4CCCC4)ccc3C2=O)cc1
inactive: T-47D breast 87.8% | BT-549 breast 82.3% | MDA-MB-435 melanoma 96.5% | SW-620 colon 13.4% | MCF7 breast 39.6% | HCC-2998 colon 91% | KM12 colon 70.5%
active: HCT-116 colon 5.32%

NC(=O)c1cc(Br)ccc1NC(=O)/C=C/c1ccccc1
inactive: T-47D breast 36.4% | BT-549 breast 90.1% | SW-620 colon 29.1% | MCF7 breast 19.9% | HCT-116 colon 38% | HCC-2998 colon 64.4% | KM12 colon 20.7%
active: MDA-MB-435 melanoma -7.27%

O=C1OCC2=C1C(c1ccncc1)c1cc3c(cc1N2CCO)OCO3 (stereo unspecified)
inactive: T-47D breast 91.1% | BT-549 breast 112% | MDA-MB-435 melanoma 96.7% | SW-620 colon 93.4% | MCF7 breast 96.3% | HCT-116 colon 107% | HCC-2998 colon 103% | KM12 colon 97.8%

C#CCOc1ccc2ncnc(Nc3cccc(CNC(=O)C=C)c3)c2c1
inactive: T-47D breast 87.9% [8.25 µM] | BT-549 breast 96.4% [8.25 µM] | MDA-MB-435 melanoma 97.1% [8.25 µM] | SW-620 colon 107% [8.25 µM] | MCF7 breast 87% [8.25 µM] | HCT-116 colon 104% [8.25 µM] | HCC-2998 colon 106% [8.25 µM] | KM12 colon 109% [8.25 µM]

Cn1c(=O)[nH]c(=O)c2nc(CCC(=O)NCCC(=O)O)c(=O)[nH]c21
inactive: T-47D breast 98.8% | BT-549 breast 105% | MDA-MB-435 melanoma 101% | SW-620 colon 101% | MCF7 breast 103% | HCT-116 colon 109% | HCC-2998 colon 98.3% | KM12 colon 102%

Cc1ccc2c(C(C[N+](=O)[O-])c3ccco3)c(-c3ccccc3)[nH]c2c1 (stereo unspecified)
active: MDA-MB-435 melanoma -34%
inactive: T-47D breast 16.1% | BT-549 breast 53.3% | SW-620 colon 17.1% | MCF7 breast 16.5% | HCT-116 colon 19.6% | HCC-2998 colon 70% | KM12 colon 20.2%

COc1ccc(CN2c3ccccc3Sc3ccccc32)c(C(F)(F)F)c1
active: MDA-MB-435 melanoma -33.6% | HCT-116 colon 7.74%
inactive: T-47D breast 25.9% | BT-549 breast 53.5% | SW-620 colon 25.8% | MCF7 breast 24.5% | KM12 colon 20%

NC(=NCCCOc1ccc(Cl)cc1)Nc1ccc(Cl)cc1
active: T-47D breast 8.01% | HCT-116 colon 7.02%
inactive: BT-549 breast 59.6% | MDA-MB-435 melanoma 11.1% | SW-620 colon 33.5% | MCF7 breast 10.1% | KM12 colon 41.3%

COc1ccc(C(=O)COc2ccc(/C=C3\Oc4ccc(OC)cc4C3=O)cc2)cc1
inactive: T-47D breast 103% | BT-549 breast 99.2% | MDA-MB-435 melanoma 115% | SW-620 colon 95.9% | MCF7 breast 110% | HCT-116 colon 84.9% | KM12 colon 94%

COc1ccc(-c2nc(SCC(=O)Nc3ccc(C(=O)/C=C/c4ccc(Cl)cc4)cc3)[nH]c(=O)c2C#N)cc1
active: HCT-116 colon 2.43%
inactive: T-47D breast 61.8% | BT-549 breast 84% | MDA-MB-435 melanoma 41.9% | SW-620 colon 102% | MCF7 breast 41% | KM12 colon 102%

C=C1C(=O)O[C@H]2[C@H]1CC/C(C=Nc1ccc(C(F)(F)F)cc1N)=C\CC[C@@]1(C)O[C@@H]21
inactive: T-47D breast 14.8% | BT-549 breast 16.3% | MCF7 breast 10.7% | KM12 colon 20.3%
active: MDA-MB-435 melanoma 0.426% | SW-620 colon -32% | HCT-116 colon -77.1%

Cc1ccc(O)c(N2C(=NCc3ccco3)NS(=O)(=O)c3cnccc32)c1
inactive: T-47D breast 110% | BT-549 breast 101% | MDA-MB-435 melanoma 91.8% | SW-620 colon 111% | MCF7 breast 101% | HCT-116 colon 99% | KM12 colon 112%

COc1ccc2c(c1)CC/C(=C\c1cncc(Br)c1)C2=O
inactive: T-47D breast 66.1% | BT-549 breast 95.7% | MDA-MB-435 melanoma 82.7% | SW-620 colon 42.6% | MCF7 breast 39.3% | HCT-116 colon 65.8% | KM12 colon 63.7%

CC(=O)c1cc(C(=O)c2ccc3c(c2)Sc2ccccc2N3)n2ccccc12
active: MDA-MB-435 melanoma -9.84% | HCT-116 colon 0.708% | KM12 colon 9.91%
inactive: T-47D breast 43% | BT-549 breast 45.8% | SW-620 colon 23.9% | MCF7 breast 24.7%

C/C1=C\CC[C@@]2(C)O[C@H]2[C@H]2OC(=O)C(CN3CCN(CC4C(=O)O[C@H]5[C@H]4CC/C(C)=C/CC[C@@]4(C)O[C@@H]54)CC3)[C@@H]2CC1 (stereo partly specified)
inactive: T-47D breast 81.5% | BT-549 breast 105% | MDA-MB-435 melanoma 89.1% | SW-620 colon 86.3% | MCF7 breast 74.4% | HCT-116 colon 88% | KM12 colon 98.5%

Fc1ccc2[nH]cc(SSc3c[nH]c4ccc(F)cc34)c2c1
inactive: T-47D breast 27.5% | BT-549 breast 39.6% | MDA-MB-435 melanoma 46.2% | SW-620 colon 91.2% | MCF7 breast 32.2% | HCT-116 colon 25.3% | KM12 colon 24.3%

COc1ccc(CN2c3ccccc3Oc3ccccc32)cc1O
inactive: T-47D breast 30.6% | BT-549 breast 39.9% | SW-620 colon 27% | MCF7 breast 27.3% | HCT-116 colon 13.7% | KM12 colon 20.9%
active: MDA-MB-435 melanoma 9.49%

COc1ccc2nc(NC(=O)CSc3nnc4n3S(=O)(=O)c3ccccc3N4c3ccccc3)sc2c1
inactive: T-47D breast 93.7% | BT-549 breast 83.7% | MDA-MB-435 melanoma 97.8% | SW-620 colon 107% | MCF7 breast 82.3% | HCT-116 colon 87.9% | KM12 colon 97.4%

Cc1ccc2c(c1)C(=O)/C(=C/c1cccc(OCC(=O)c3ccc(Cl)cc3)c1)CS2
inactive: T-47D breast 84.9% | BT-549 breast 101% | MDA-MB-435 melanoma 65.3% | SW-620 colon 25.1% | MCF7 breast 47.4% | HCT-116 colon 52.9% | KM12 colon 60.3%
